{"source": "PubChem BioAssay", "assay": "drug combination growth inhibition, ovarian cancer – cell-based, oncology-focused library, rucaparib conditional, profiling panel (AID 1508598)", "conditions": "patient-derived ovarian cancer cells, CellTiter-Glo viability, 144 h, hits give low values", "key": {"[1]": {"conditions": "at 0.000305 µM, OCI-C5x cells, with rucaparib 10 µM, 100% = cells with rucaparib alone"}, "[2]": {"conditions": "at 0.000305 µM, OCI-C5x cells, without rucaparib"}, "[3]": {"conditions": "at 0.000305 µM, OCI-P5x cells, with rucaparib 20 µM, 100% = cells with rucaparib alone"}, "[4]": {"conditions": "at 0.000305 µM, OCI-P5x cells, without rucaparib"}, "[5]": {"conditions": "at 0.00122 µM, OCI-C5x cells, with rucaparib 10 µM, 100% = cells with rucaparib alone"}, "[6]": {"conditions": "at 0.00122 µM, OCI-C5x cells, without rucaparib"}, "[7]": {"conditions": "at 0.00122 µM, OCI-P5x cells, with rucaparib 20 µM, 100% = cells with rucaparib alone"}, "[8]": {"conditions": "at 0.00122 µM, OCI-P5x cells, without rucaparib"}, "[9]": {"conditions": "at 0.00488 µM, OCI-C5x cells, with rucaparib 10 µM, 100% = cells with rucaparib alone"}, "[10]": {"conditions": "at 0.00488 µM, OCI-C5x cells, without rucaparib"}, "[11]": {"conditions": "at 0.00488 µM, OCI-P5x cells, with rucaparib 20 µM, 100% = cells with rucaparib alone"}, "[12]": {"conditions": "at 0.00488 µM, OCI-P5x cells, without rucaparib"}, "[13]": {"conditions": "at 0.0195 µM, OCI-C5x cells, with rucaparib 10 µM, 100% = cells with rucaparib alone"}, "[14]": {"conditions": "at 0.0195 µM, OCI-C5x cells, without rucaparib"}, "[15]": {"conditions": "at 0.0195 µM, OCI-P5x cells, with rucaparib 20 µM, 100% = cells with rucaparib alone"}, "[16]": {"conditions": "at 0.0195 µM, OCI-P5x cells, without rucaparib"}, "[17]": {"conditions": "at 0.0781 µM, OCI-C5x cells, with rucaparib 10 µM, 100% = cells with rucaparib alone"}, "[18]": {"conditions": "at 0.0781 µM, OCI-C5x cells, without rucaparib"}, "[19]": {"conditions": "at 0.0781 µM, OCI-P5x cells, with rucaparib 20 µM, 100% = cells with rucaparib alone"}, "[20]": {"conditions": "at 0.0781 µM, OCI-P5x cells, without rucaparib"}, "[21]": {"conditions": "at 0.313 µM, OCI-C5x cells, with rucaparib 10 µM, 100% = cells with rucaparib alone"}, "[22]": {"conditions": "at 0.313 µM, OCI-C5x cells, without rucaparib"}, "[23]": {"conditions": "at 0.313 µM, OCI-P5x cells, with rucaparib 20 µM, 100% = cells with rucaparib alone"}, "[24]": {"conditions": "at 0.313 µM, OCI-P5x cells, without rucaparib"}, "[25]": {"conditions": "at 1.25 µM, OCI-C5x cells, with rucaparib 10 µM, 100% = cells with rucaparib alone"}, "[26]": {"conditions": "at 1.25 µM, OCI-C5x cells, without rucaparib"}, "[27]": {"conditions": "at 1.25 µM, OCI-P5x cells, with rucaparib 20 µM, 100% = cells with rucaparib alone"}, "[28]": {"conditions": "at 1.25 µM, OCI-P5x cells, without rucaparib"}, "[29]": {"conditions": "at 5 µM, OCI-C5x cells, with rucaparib 10 µM, 100% = cells with rucaparib alone"}, "[30]": {"conditions": "at 5 µM, OCI-C5x cells, without rucaparib"}, "[31]": {"conditions": "at 5 µM, OCI-P5x cells, with rucaparib 20 µM, 100% = cells with rucaparib alone"}, "[32]": {"conditions": "at 5 µM, OCI-P5x cells, without rucaparib"}}, "note": "Values without a mark were called inactive. Calls of active or inactive are those of the source.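 Rule for the calls: active = normalized viability below 100% at a tested concentration; inactive = the rest.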"}
{"smiles": "COc1ccc(C2=N[C@@H](c3ccc(Cl)cc3)[C@H](c3ccc(Cl)cc3)N2C(=O)N2CCNC(=O)C2)c(OC(C)C)c1", "values": [{"measurement": "viability", "setting": "[1]", "value": 118, "unit": "%"}, {"measurement": "viability", "setting": "[2]", "value": 104, "unit": "%"}, {"measurement": "viability", "setting": "[3]", "value": "90.9% (active)"}, {"measurement": "viability", "setting": "[4]", "value": "90.5% (active)"}, {"measurement": "viability", "setting": "[5]", "value": 117, "unit": "%"}, {"measurement": "viability", "setting": "[6]", "value": 104, "unit": "%"}, {"measurement": "viability", "setting": "[7]", "value": "94.2% (active)"}, {"measurement": "viability", "setting": "[8]", "value": "89.4% (active)"}, {"measurement": "viability", "setting": "[9]", "value": 122, "unit": "%"}, {"measurement": "viability", "setting": "[10]", "value": 106, "unit": "%"}, {"measurement": "viability", "setting": "[11]", "value": "97.7% (active)"}, {"measurement": "viability", "setting": "[12]", "value": "95.5% (active)"}, {"measurement": "viability", "setting": "[13]", "value": 106, "unit": "%"}, {"measurement": "viability", "setting": "[14]", "value": 100, "unit": "%"}, {"measurement": "viability", "setting": "[15]", "value": "96.2% (active)"}, {"measurement": "viability", "setting": "[16]", "value": "95.8% (active)"}, {"measurement": "viability", "setting": "[17]", "value": 113, "unit": "%"}, {"measurement": "viability", "setting": "[18]", "value": "99.5% (active)"}, {"measurement": "viability", "setting": "[19]", "value": 100, "unit": "%"}, {"measurement": "viability", "setting": "[20]", "value": "96.7% (active)"}, {"measurement": "viability", "setting": "[21]", "value": "97.4% (active)"}, {"measurement": "viability", "setting": "[22]", "value": 101, "unit": "%"}, {"measurement": "viability", "setting": "[23]", "value": 104, "unit": "%"}, {"measurement": "viability", "setting": "[24]", "value": "99.4% (active)"}, {"measurement": "viability", "setting": "[25]", "value": "93.7% (active)"}, {"measurement": "viability", "setting": "[26]", "value": 100, "unit": "%"}, {"measurement": "viability", "setting": "[27]", "value": "97.7% (active)"}, {"measurement": "viability", "setting": "[28]", "value": 101, "unit": "%"}, {"measurement": "viability", "setting": "[29]", "value": "84.5% (active)"}, {"measurement": "viability", "setting": "[30]", "value": "95.4% (active)"}, {"measurement": "viability", "setting": "[31]", "value": "89.7% (active)"}, {"measurement": "viability", "setting": "[32]", "value": "91.3% (active)"}]}
{"smiles": "Cc1cc2c(C(=O)NC[C@H](C)c3ccccc3)c(O)c(O)cc2c(O)c1-c1c(C)cc2c(C(=O)NC[C@H](C)c3ccccc3)c(O)c(O)cc2c1O", "values": [{"measurement": "viability", "setting": "[1]", "value": 120, "unit": "%"}, {"measurement": "viability", "setting": "[2]", "value": 108, "unit": "%"}, {"measurement": "viability", "setting": "[3]", "value": "99.3% (active)"}, {"measurement": "viability", "setting": "[4]", "value": "89.3% (active)"}, {"measurement": "viability", "setting": "[5]", "value": 132, "unit": "%"}, {"measurement": "viability", "setting": "[6]", "value": 116, "unit": "%"}, {"measurement": "viability", "setting": "[7]", "value": "98.5% (active)"}, {"measurement": "viability", "setting": "[8]", "value": "89.2% (active)"}, {"measurement": "viability", "setting": "[9]", "value": 128, "unit": "%"}, {"measurement": "viability", "setting": "[10]", "value": 110, "unit": "%"}, {"measurement": "viability", "setting": "[11]", "value": "97.9% (active)"}, {"measurement": "viability", "setting": "[12]", "value": "91.4% (active)"}, {"measurement": "viability", "setting": "[13]", "value": 124, "unit": "%"}, {"measurement": "viability", "setting": "[14]", "value": 116, "unit": "%"}, {"measurement": "viability", "setting": "[15]", "value": 102, "unit": "%"}, {"measurement": "viability", "setting": "[16]", "value": "91.3% (active)"}, {"measurement": "viability", "setting": "[17]", "value": 122, "unit": "%"}, {"measurement": "viability", "setting": "[18]", "value": 110, "unit": "%"}, {"measurement": "viability", "setting": "[19]", "value": 105, "unit": "%"}, {"measurement": "viability", "setting": "[20]", "value": "95.4% (active)"}, {"measurement": "viability", "setting": "[21]", "value": 119, "unit": "%"}, {"measurement": "viability", "setting": "[22]", "value": 106, "unit": "%"}, {"measurement": "viability", "setting": "[23]", "value": "96.3% (active)"}, {"measurement": "viability", "setting": "[24]", "value": "93.3% (active)"}, {"measurement": "viability", "setting": "[25]", "value": 123, "unit": "%"}, {"measurement": "viability", "setting": "[26]", "value": 106, "unit": "%"}, {"measurement": "viability", "setting": "[27]", "value": "99.6% (active)"}, {"measurement": "viability", "setting": "[28]", "value": "91.3% (active)"}, {"measurement": "viability", "setting": "[29]", "value": "15.2% (active)"}, {"measurement": "viability", "setting": "[30]", "value": "17.1% (active)"}, {"measurement": "viability", "setting": "[31]", "value": "2.71% (active)"}, {"measurement": "viability", "setting": "[32]", "value": "9.17% (active)"}]}
